TDP1 cell CPT – DT40-hTDP1 cell growth loss with CPT | 420,000 tested, 12% active | chicken DT40 Tdp1-/-;hTDP1 cells + 20 nM CPT, ATP luminescence, 48 h | AID 686979 | Potency, µM (top dose mostly 46.2 µM), for inactives: at the top dose activity change, negative = growth inhibition, most hits filed as inhibitors; also: potency is read from the fitted curve at half-maximal effect; nearly all actives have a fitted effect of over 55% in size
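Cell growth measured by CellTiter-Glo luminescence after a minimum 48 h, 37 C compound exposure with 20 nM CPT in Tdp1-knockout DT40 cells stably expressing hTDP1, seeded 400/well; qHTS titration format.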
TDP1 cell noCPT – qHTS for Inhibitors of human tyrosyl-DNA phosphodiesterase 1 (TDP1): qHTS in cells in absence of CPT; DT40 Tdp1-/- hTDP1 cells, no CPT, ATP luminescence, 48 h; Potency, µM (titrated, usually from 46.2 µM), inactives show at the highest dose activity change, negative = growth inhibition, actives largely listed as inhibitors; 420,000 tested, 15% active; AID 686978, 2013; also: potency is read from the fitted curve at half-maximal effect; nearly all actives have a fitted effect of over 55% in size
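Luminescent ATP content (CellTiter-Glo) served as the growth readout. Knockout chicken DT40 cells expressing human TDP1 were exposed to compounds without camptothecin for a minimum 48 hr at 37 °C.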
HT1080NT lethal – kills 2HG-producing HT-1080-NT fibrosarcoma cells | 360,000 tested, 1.6% active | AID 686970 | HT-1080-NT fibrosarcoma viability, CellTiter-Glo ATP luminescence, 48 h | Potency, µM (series often up to 46.1 µM), for the others: at the highest dose activity, negative = less viability, actives largely listed as cytotoxic;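 also: NT is the 2HG producing partner of a matched IDH1 knockdown line; potency is read from the fitted curve at half-maximal effect; 0% = DMSO-treated cells and -100% = media-only wells without cells; nearly all actives have a fitted effect of over 55% in size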
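Read-out is CellTiter-Glo luminescence after 10 minutes at room temperature, following 48 hours' compound treatment of HT-1080-NT cells (750 cells/well, RPMI, 5% FBS, 37 degrees C).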
HT1080 IDH1KD tx – HT-1080 IDH1 knockdown cell toxicity (counter line) | HT-1080 IDH1 knockdown viability, ATP luminescence, 48 h | Potency, µM (titrated, usually from 46.1 µM), without a hit: top-dose activity, negative = toxicity, actives largely listed as cytotoxic | 360,000 tested, 2% active;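 also: potency is read from the fitted curve at half-maximal effect; 0% = DMSO wells and -100% = cell-free medium wells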
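Knockdown cells (IDH1KD HT-1080) received compounds 2 h after plating at 750 cells/well and were kept 48 h at 37 °C in 5% FBS RPMI. A CellTiter-Glo luminescence read gave % activity for curve fitting.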
IL1B secr inh – inhibitors of inflammasome signaling (IL-1 beta secretion); THP-1 LPS/ATP IL-1B secretion, AlphaLISA, 16 h; hits give low values; activity change, % at 57.5 µM; 360,000 tested, 4.7% active; AID 743279; in the data active = activity change below about -50%; inconclusive = mostly about -30% to -49%
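THP-1 cells pretreated 1 hr with compounds (up to 57.5 uM final), then stimulated with LPS (250 ng/mL final) plus ATP (1.25 mM final); secreted IL-1B measured by AlphaLISA after 16 hr, decreased signal indicating inhibition.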
* hit, by the source's call; ? = inconclusive; . = no result given; [ ] = another dose, or the depositor's remark. Shown are actives, neighbours in structure and some others; about 19% of the full set was active somewhere. Unless noted, calls follow the shape of the dose curve; as a rule, active = well fitted curve in the direction sought with a large enough effect; inconclusive = small, poorly fitted or top-dose-only effect, or another doubt; inactive = no such curve, though single readings can be large; an effect the other way counts as inactive or inconclusive. Unless noted, % is scaled to controls: 0 for no effect and ±100 for the full control effect.

SMILES	TDP1 cell CPT	TDP1 cell noCPT	HT1080NT lethal	HT1080 IDH1KD tx	IL1B secr inh
CC(C)(C)NC(=O)CC1C[C@H](C(=O)N2CCCCC2)[C@@]2(C)c3[nH]c4ccccc4c3CCN2C1=O (some centres not stated)	-28%	?	-4%	-20%	-14
Cc1cc(SCC(=O)N/N=C/c2ccc(O)cc2O)nc2ccccc12	?	4.1µM*	?	?	118
CC(=O)N1CCN(C(=O)c2ccc(Oc3ccccc3)cc2)CC1	3%	-2%	13%	23%	23
CCOC(=O)c1c(CCl)nc2ccccc2c1C	?	?	-3%	-1%	-5
Cn1c(CC(=O)Nc2ccccc2)cc2ccccc21	7.3µM*	?	-7%	-13%	34
Cc1nc(/N=C(\N)NC(=O)c2ccccc2)nc2ccccc12	29µM*	?	?	?	-11
Cc1ccc(OCc2cc(C(=O)NCC(C)(C)N3CCOCC3)no2)cc1C	?	?	-4%	-7%	-70*
CN(C)C(CNC(=O)c1cc(S(=O)(=O)N(C)Cc2ccccc2)ccc1Cl)c1ccco1 (configuration not stated)	12µM*	12µM*	0%	3%	-7
Cc1ccc(C2CCN(C(=O)c3cnn(-c4ccc(C)c(C)c4)c3C3CCN(C(=O)OC(C)(C)C)CC3)C2)cc1 (configuration not stated)	10µM*	13µM*	.	.	.
O=C(Nc1ccccc1F)C(=Cc1sc(N2CCOCC2)nc1-c1ccccc1)C(=O)Nc1ccccc1F	1.6µM*	5.2µM*	-21%	-1%	-24
O=C(c1ccccc1-c1nc(-c2ccc(F)cc2)no1)N1CCCC1	?	23µM*	-6%	-1%	13
CN1CCN(C(=O)Cn2c(-c3cccs3)cc3cc(Cl)ccc32)CC1	?	23µM*	.	.	.
O=C(Nc1ccnn1C1CCN(CCCc2ccccc2)CC1)c1cccc(F)c1	?	-4%	-3%	-1%	0
CC(C)(C)OC(=O)NCc1ccc(NC(=O)c2nc[nH]c2C(=O)NCCCCNC(=O)c2[nH]cnc2C(=O)Nc2ccc(CNC(=O)OC(C)(C)C)cc2)cc1	4.1µM*	2.9µM*	13%	11%	59
O=C(O)c1cccc(NC(=S)N/N=C/c2ccccc2OCc2ccc(Br)cc2)c1	?	?	?	?	2
CC(=O)Nc1cccc(NC(=O)CCNC(=O)c2ccc(Cl)cc2)c1	-21%	-2%	-1%	-2%	0
Cn1c2c(c(=O)n(C)c1=O)C1c3cc(Cl)ccc3OCC1CO2 (configuration not stated)	-2%	-1%	0%	-8%	5
Cc1cc(Sc2nnc(/N=C/N(C)C)s2)c2ccccc2n1	5.8µM*	7.3µM*	15µM*	18µM*	-89*
CCC(=O)NC1(C(F)(F)F)C(=O)Nc2c1c(=O)n(C)c(=O)n2C (configuration not stated)	-2%	-25%	4%	0%	1
COC(=O)[C@H](CC(C)C)NC(=O)Cn1cnc2c(NCc3ccccc3)ncnc21	-16%	-5%	-1%	10%	0
COc1ccc(CCN2CC(C(=O)NCCc3ccccn3)CCC2=O)cc1 (configuration not stated)	0%	2%	-10%	20%	-3
C=C1[C@@H]2CC[C@@H](C2)C1(C)C	14%	-9%	.	.	.
Cn1ccsc1=NC(=O)c1ccc(Cl)c([N+](=O)[O-])c1	-13%	-26%	14%	2%	16
Cc1cccc(C)c1-n1nnnc1SCc1nc(N)nc(N(C)C)n1	2.3µM*	2.1µM*	?	?	21
Cc1cccc(/C=C/c2onc(C)c2S(=O)(=O)N2CCC(C(=O)N3CCCCC3)CC2)c1	29µM*	18µM*	-1%	-8%	-15
SMILES	TDP1 cell CPT	TDP1 cell noCPT	HT1080NT lethal	HT1080 IDH1KD tx	IL1B secr inh
COc1ccc2c(c1)[C@@H]1[C@H](CO2)[C@H](c2ccccc2)[C@]2(C)C(=O)NCC(=O)N12	-21%	-26%	0%	0%	-19
CCOC(=O)C1=C(COC(=O)/C=C/c2ccc(OC)cc2OC)NC(=O)NC1C (configuration not stated)	?	15µM*	5%	5%	?
CCN(C(=O)CSc1nnnn1C)C1CCCCC1	?	-28%	0%	-9%	5
Cc1ccc(NC(=O)CSc2nc3n[nH]c(C)c3c(=N)n2-c2cccc(C)c2)cc1	5.8µM*	3.3µM*	.	.	.
COc1cccc(N2C(=O)C3C(C2=O)C3(c2ccccc2)c2ccccc2)c1 (configuration not stated)	-13%	?	-2%	-2%	6
Cc1ccc(-c2nnc(SCC(C)C)n2C)cc1	?	21µM*	3%	-2%	?
Cc1cccc(N2CCN(C(=O)N3CCOCC3)CC2)c1C	?	21µM*	16µM*	?	60
COc1ccc(-c2sc3cc4c(cc3c2C#CC2(N)CCCCC2)OCO4)cc1	8.2µM*	12µM*	?	?	-20
CCOC(=O)c1c(NC(=O)c2ccc(N3C(=O)[C@@H]4[C@H](C3=O)[C@H]3C=C[C@@H]4C3)cc2)sc2c1CCCC2	-85%	23µM*	4%	0%	27
C=C(C)C1Cc2c(C)nn(-c3ccccc3)c2C1 (configuration not stated)	-16%	-19%	-2%	1%	-3
c1ccc2c(c1)OCC(c1csc3ncnc(N4CCOCC4)c13)O2 (configuration not stated)	?	?	10%	9%	-10
CC(=O)N1CCN(C2c3cccc4cccc(c34)C2NS(=O)(=O)c2ccccc2)CC1 (configuration not stated)	3%	-22%	4%	1%	20
CC1(C(=O)Nc2cccc(Oc3ccccc3)c2)CCN1Cc1ccccc1OC(F)F (configuration not stated)	?	?	-25%	-18%	-13
COc1ccc(NC(=O)c2cc3c(=O)n4ccccc4nc3n2C)c(OC)c1	-16%	-21%	27%	17%	-27
CCc1ccc(NC(=O)[C@H](C)NC(=O)C2CCN(C(=O)[C@@H](NC(=O)OC(C)(C)C)C(C)C)CC2)cc1	0%	-19%	-4%	0%	-6
CCCCn1c(Oc2ccc(C(=O)OC)cc2)nc2c1c(=O)n(C)c(=O)n2C	16µM*	11µM*	-11%	5%	-73*
COc1cc(OC)cc(C(=O)N[C@H](C(=O)Nc2nc(-c3ccc(OC)c(OC)c3)cs2)C(C)C)c1	18µM*	13µM*	?	-1%	-29
COC(=O)c1ccc(CNC(=O)c2cc(COc3cncc(Cl)c3)on2)cc1	?	?	-23%	?	-14
COc1cc(Cl)c(C)cc1NC(=O)c1cc2c(s1)-c1c(C)cccc1OC2	-15%	?	.	.	.
Cc1noc(C)c1C(=O)N1CCC2(CC1)CCN(c1ccccn1)CC2	-15%	?	.	.	.
Cc1ccn2cc(-c3cccc(S(=O)(=O)N4CCCC4)c3)nc2c1	18µM*	23µM*	-7%	-3%	-61*
COc1cccc(CN2CCCC(C(=O)Nc3ccc(-c4cscn4)cc3)C2)c1 (configuration not stated)	?	?	-16%	-11%	0

Compound activity deposited in PubChem by National Center for Advancing Translational Sciences (NCATS).
